Source: PubChem (several laboratories)
SENP8 block-1: human SENP8 protease inhibitors, primary screen, biochemical, fluorescence, Nedd8 protein substrate, uHTS; Sentrin-specific protease 8 (Homo sapiens), Q96LD8; recombinant SENP8; inhibition, % at 20 µM; 0.64% of 360,000 active; AID 602440, 2012; in the data active = inhibition mostly above about 40%, no sharp cut-off; inactive = mostly below about 27%
SENP6 inh: SENP6 protease inhibitors, primary screen, biochemical, luminescence, uHTS; Sentrin-specific protease 6 (Homo sapiens), Q9GZR1; Recombinant SENP6 catalytic domain, aminoluciferin luminescence; inhibition, % at 10 µM; 1.8% of 330,000 active; AID 2599, 2010;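 active = inhibition above about 50% at the single tested dose, limit read from the data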
SENP7 block: SENP7 protease inhibitors, primary screen, biochemical, luminescence, uHTS. recombinant SENP7, Z-RLRGG-aminoluciferin luminescence, 40 min. inhibition, % at 5 µM. 1.5% of 330,000 active;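 active = inhibition above about 50% at the single test dose, limit read from the data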
Target sequence (Q9BQF6 706-1050 limits assumed): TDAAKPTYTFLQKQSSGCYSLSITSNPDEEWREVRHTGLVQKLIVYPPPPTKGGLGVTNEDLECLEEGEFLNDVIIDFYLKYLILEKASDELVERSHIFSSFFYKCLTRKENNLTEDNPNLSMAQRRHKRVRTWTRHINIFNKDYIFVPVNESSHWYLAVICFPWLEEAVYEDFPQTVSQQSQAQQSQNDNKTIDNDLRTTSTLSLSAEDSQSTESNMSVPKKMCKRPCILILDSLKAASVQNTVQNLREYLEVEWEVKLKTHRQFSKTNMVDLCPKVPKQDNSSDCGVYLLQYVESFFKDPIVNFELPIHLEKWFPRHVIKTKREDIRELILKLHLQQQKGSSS
Platelet DG rel: inhibitors of platelet dense granule secretion, primary screen, cell-based, MLPCN, human platelets. human platelet-rich plasma, SFLLRN dense granule ATP release, luminescence. inhibition, %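 (compounds screened at 7.5 µM in platelet-rich plasma)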. 0.22% of 300,000 active;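 active = mean replicate score, as percent of positive control, at or above 50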
SENP8 block-2: SENP8 protease inhibitors, primary screen, biochemical, luminescence | Sentrin-specific protease 8 (Homo sapiens), Q96LD8 | purified SENP8, Z-RLRGG-aminoluciferin cleavage | inhibition, % at 10 µM | 1.2% of 330,000 active | AID 2540, 2010; in the data active = inhibition above about 50%
SENP8 inh conf: human SENP8 protease inhibitors, confirmation, biochemical, Nedd8 protein substrate, single concentration; shares compounds with SENP8 block-1; purified SENP8, Nedd8-AMC/pro-Nedd8 cleavage fluorescence, 30 min; inhibition, % at 25 µM; 15% of 1,400 active; AID 624319, 2012; in the data active = inhibition mostly above about 39%, no sharp cut-off; inactive = mostly below about 34%
Numbers stand for hits; n = inactive; x = not tested or not shown. The list is not random: actives were taken first. Their share in the collection is about 2.4%.

SMILES | SENP8 block-1 | SENP6 inh | SENP7 block | Platelet DG rel | SENP8 block-2 | SENP8 inh conf
O=C(c1cccc(Br)c1)N1CCN(S(=O)(=O)N2CCCCCC2)CC1 | n | n | n | n | n | x
CC(NC(=O)c1ccc(Cn2cc([N+](=O)[O-])cn2)o1)c1ccccc1 (configuration not stated) | 50 | n | n | n | n | n
CCOc1ccc(Nc2nc(N)c([N+](=O)[O-])c(N3CCN(C)CC3)n2)cc1 | 47 | n | n | n | n | n
COc1ccc(N2C(=O)[C@@H]3[C@H](C2=O)[C@H]2c4ccccc4C=CN2[C@@H]3C(=O)Nc2ccccc2)cc1 | 43.8 | n | n | x | n | 80.2
O=[N+]([O-])c1ccc(C=NNC(=S)NN=Cc2ccc([N+](=O)[O-])cc2)cc1 | 70 | x | x | x | x | n
CN(C(=O)CSc1cc(Cl)ccc1Cl)C1CCS(=O)(=O)C1 (configuration not stated) | n | n | n | x | n | x
Clc1cccc(-c2ccc3nccn3c2)c1Cl | n | x | x | x | x | x
COc1ccc(OCC(=O)OCC(=O)NC2CCCCC2C)cc1 (configuration not stated) | 46 | n | n | x | n | n
O=C(NC1C/C(=N/O)c2cc3c(cc21)OCO3)C(F)(F)F (configuration not stated) | n | n | n | n | n | x
O=S(=O)(c1ccccc1)N1CCN(C2CCCCCCC2)CC1 | 41 | n | n | n | n | n
COc1ccc(N(CC(=O)Nc2ccccc2C(N)=O)S(=O)(=O)c2ccc(C)c([N+](=O)[O-])c2)cc1 | n | n | n | n | n | x
OC(c1ccc(-c2ccccc2)cc1)c1ncc(-c2ccccc2Cl)[nH]1 (configuration not stated) | n | x | x | x | x | x
Cc1cc(C)n(CCC(=O)N2CCN(S(=O)(=O)c3ccccc3)CC2)n1 | n | n | n | n | n | x
CC1(OC(=O)C2CCCC2)C(=O)C=C2C=C3CCCN3C=C2C1=O (configuration not stated) | x | n | n | n | n | x
O=C(COc1ccc(C(=S)N2CCCC2)cc1)Nc1ccc(F)cc1 | n | n | n | n | n | x
Cc1cc(C)nc(NC(=NCCc2c[nH]c3ccccc23)NC(=O)C(C)(C)C)n1 | 46.4 | n | n | n | n | n
Cc1ccnc(NC(=O)c2ccc(OCc3c(C)noc3C)cc2)c1 | n | n | n | x | n | x
O=C(CN1CCC(n2nnc3cc(F)ccc32)CC1)NNC(=O)c1ccccc1 | n | n | n | n | n | x
COc1ccc(C(=O)N2C=Cc3ccccc3C2C#N)cc1 (configuration not stated) | 50 | x | x | x | x | 74
Cc1ccsc1/C=N/NC(=O)C(N)=O | n | n | n | n | n | x
Cc1cc(-c2nnc(SCC(=O)Nc3ccc(C)c(C)c3)n2N)n[nH]1 | n | n | n | n | n | x
Cc1cc(C)nc(N2C(=O)CC(C(=O)O)NC2=NCCc2c[nH]c3ccccc23)n1 (configuration not stated) | n | n | n | n | n | x
CCC(=O)Nc1ccccc1Nc1cc(C#N)c(C#N)cc1[N+](=O)[O-] | 42 | n | n | n | n | n
OC[C@@H](O)[C@H](O)C(/C=N/Nc1ccccc1)=N\Nc1ccccc1 | n | n | n | n | n | x
O=C(N/N=C/C=C/c1ccccc1)c1cccs1 | n | n | n | n | n | x
SMILES | SENP8 block-1 | SENP6 inh | SENP7 block | Platelet DG rel | SENP8 block-2 | SENP8 inh conf
CC(C)(C)NC(=O)Nc1ccccc1C(N)=O | n | n | n | n | n | x
COc1cc(OC)c(NC(=O)[C@@H]2CCC(=O)N2C2OC(=O)c3c2ccc(OC)c3OC)cc1Cl (some centres not stated) | 51 | n | n | n | n | n
O=C(/C(=C(\[O-])c1ccccc1)[n+]1ccc2ccccc2c1)c1ccc(Cl)cc1 | 46.3 | n | n | n | n | 61.7
COc1ccc(CNC(=O)Cn2ccc(N)nc2=O)cc1 | 45.3 | n | n | x | n | n
CC1CCCC/C1=N/Nc1ccc([N+](=O)[O-])cc1[N+](=O)[O-] (configuration not stated) | 47.1 | n | n | n | n | n
O=C(NCCN1C(=O)S/C(=C\c2cccc(Cl)c2Cl)C1=O)C1=COCCO1 | n | n | n | n | n | x
CC1=NCCN1CCNC(=O)Nc1ccc(F)cc1 | 41 | n | n | n | n | n
